The list is not random: actives were taken first. Their share in the collection is about 4.6%.
NALP3 yeast inh – inhibitors of NALP3 inflammasome in yeast; Yeast reconstituted NLRP3/ASC/caspase-1, beta-gal luminescence, 24 h; inhibition, % at 10 µM; 330,000 tested, 0.39% active; AID 2825;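 active means inhibition of 50% or more; inactive means inhibition below 50%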;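 further: plate controls were induced DMSO wells for no effect and uninduced yeast grown without galactose for full effect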
TIM10 inh – inhibits growth of TIM10 yeast strain; S. cerevisiae TIM10 strain growth, BacTiter-Glo luminescence, 24 h; inhibition, % at 10 µM; 330,000 tested, 1.4% active;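 active means inhibition of 40% or more at the single tested concentration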;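 further: wild-type TIM10 isogenic control strain grown at permissive 25 °C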
SKKanGAS inh – SKKanGAS growth inhibition. inhibition, % at 7.5 µM. S. pyogenes SKKanGAS, kanamycin growth, BacTiter-Glo, 6 h. 300,000 tested, 1.3% active;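 active means mean replicate score, as percent of positive control median, at least 50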;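 further: strain carries kanamycin resistance gene driven by streptokinase promoter and grows in 40 µg/ml kanamycin; loss of luminescence reflects streptokinase promoter inhibition or plain growth inhibition; 0% = median of DMSO wells and 100% = positive control at its reference dose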
tim10-1 inh – growth inhibitors of tim10-1 mutant yeast | S. cerevisiae tim10-1 ts strain growth, BacTiter-Glo, 24 h | inhibition, % at 20 µM | 330,000 tested, 2.2% active | AID 463190;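 active means inhibition of at least 40%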;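 further: mutant grown at 25 °C; 0% = DMSO wells with yeast and 100% = wells holding no yeast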
tim23-1 inh – growth inhibitors of tim23-1 mutant yeast | AID 463212 | S. cerevisiae tim23-1 growth, BacTiter-Glo luminescence, 24 h | inhibition, % at 20 µM | 330,000 tested, 1.3% active;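 active means growth inhibition of the mutant yeast at or above 50%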;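 further: temperature-sensitive mutant grown at 25 °C; plate controls were DMSO-treated mutant yeast for no effect and medium wells lacking yeast for full effect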
NALP3 confirm – NALP3 inhibition confirmation in yeast; shares compounds with NALP3 yeast inh; yeast expressing human NALP3, luminescence; inhibition, % at 10 µM; 1,300 tested, 81% active; AID 435006; in the data active means inhibition above about 48%
Casp1-ASC yeast – counter-screen for NALP3 inhibitors: yeast caspase-1-ASC; shares compounds with NALP3 yeast inh; yeast expressing Caspase-1-ASC, luminescence counter screen; inhibition, % at 10 µM; 1,000 tested, 66% active; AID 488784
NALP3 yeast rt – confirmation retest of NALP3 inhibitors in yeast; shares compounds with NALP3 yeast inh; yeast expressing human NALP3, luminescence read-out; inhibition, % at 10 µM; 1,000 tested, 53% active; AID 488794
tim10-1 confirm – confirmation of tim10-1 mutant yeast growth inhibitors; 7,400 tested, 56% active; inhibition, % at 20 µM; S. cerevisiae tim10-1 ts strain growth, BacTiter-Glo, 24 h; shares compounds with tim10-1 inh; AID 463213;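 active means inhibition of yeast growth at or above a set limit in either of two repeat tests at 20 µM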;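 further: tim10-1 mutant grown at permissive 25 °C to find synthetic lethal compounds; 0% = DMSO yeast wells and 100% = medium wells without yeast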
TIM10 conf – TIM10 yeast growth inhibition, confirmed | shares compounds with TIM10 inh | S. cerevisiae tim10 strain growth, BacTiter-Glo luminescence, 24 h | inhibition, % at 10 µM | 4,600 tested, 63% active | AID 463215;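 active means inhibition of yeast growth at or above a set limit in either of two replicates at 10 µM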;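 further: this counterscreen used the strain with wild-type TIM10; 0% = yeast with DMSO and 100% = medium wells lacking yeast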
tim23-1 conf – tim23-1 yeast growth inhibition, confirmed | shares compounds with tim23-1 inh | S. cerevisiae tim23-1 growth, BacTiter-Glo luminescence, 24 h | inhibition, % at 20 µM | 4,400 tested, 83% active | AID 463218;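 active means inhibition above about 39% in either of two replicate wells at 20 µM, limit read from the data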;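 further: temperature-sensitive tim23-1 mutant grown at 25 °C; 0% = DMSO wells with yeast and 100% = medium wells without yeast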
Starred values were filed as active, the others as inactive; x = no result given; + = active, no number. Unless noted, no stated cut-off is given here; in the data, active means inhibition above about 50%; inactive means the rest.

SMILES	NALP3 yeast inh	TIM10 inh	SKKanGAS inh	tim10-1 inh	tim23-1 inh	NALP3 confirm	Casp1-ASC yeast	NALP3 yeast rt	TIM10 conf	tim23-1 conf	others
Cc1cc(C(=O)CCl)c(C)n1CCc1ccccc1	-116	37	-2	36	66*	25	x	x	x	16
N#Cc1cc2c(nc1SCc1nc3ccccc3[nH]1)CCC2	66*	73*	6	42*	35	79*	x	x	67*	x	tim10-1 confirm=35*
O=C(Nc1ccc2c(c1)CN(Cc1ccc(CO)o1)CC2)c1ccc(C(F)(F)F)cc1	-6	0	20	17	16	x	x	x	x	x
CCOc1ccc(S(=O)(=O)N2CCC(C(=O)NCc3cccnc3)CC2)cc1C	16	8	-3	-10	4	x	x	x	x	x
O=C(NC1=NCCS1)c1sc2ccccc2c1Cl	52*	46*	-2	36	73*	63*	x	x	37*	80*
COc1cccc2c1C(=O)c1c(O)c3c(c(O)c1C2=O)C[C@@](O)(C(=O)CO)C[C@@H]3O[C@H]1C[C@H](N)[C@H](O)[C@H](C)O1	65*	-6	107*	11	52*	69*	75*	66*	x	44*
O=C(NP(=O)(N1CCCC1)N1CCCC1)C1=C(N2CCOCC2)/C(=C/c2cccc([N+](=O)[O-])c2)CC1	-9	16	-21	28	11	x	x	x	x	x
CC(Oc1ccc(F)cc1)C(=O)Nc1nc(-c2ccccn2)cs1 (configuration not stated)	55*	27	107*	42*	34	73*	82*	74*	x	x	tim10-1 confirm=30
Cn1nc(C(F)(F)F)cc1-c1ccc(S(N)(=O)=O)s1	-2	-10	-6	1	18	x	x	x	x	x
CCOc1ccccc1C(=O)Nc1cc(Cl)ccc1O	52*	59*	54*	62*	85*	72*	66*	53*	52*	8	tim10-1 confirm=54*
COc1ccccc1N1CCN(C(=O)c2ccccc2N(C)S(=O)(=O)c2ccc(C)cc2)CC1	15	22	20	27	31	x	x	x	x	x
O=C(/C=C\Nc1ccccn1)c1ccccc1	63*	48*	8	11	52*	46*	59*	54*	52*	80*
Cc1cc(C)c(C#N)c(SCc2nc3ccccc3[nH]2)n1	54*	44*	4	0	28	44	36	41	36*	x
Cc1ccc2c(c1)C(=O)c1ccccc1CS2=O (configuration not stated)	-5	0	-2	12	12	x	x	x	x	x
O=C(CCN1CCC(c2cccs2)=N1)c1cccs1	90*	63*	16	41*	63*	90*	96*	87*	69*	84*	tim10-1 confirm=30
O=C(Nc1nsc(-c2ccccc2)n1)c1cccs1	54*	34	1	33	68*	65*	40	49	x	53*
COc1cc(C)cc(OC)c1OCC(=O)Nc1cc(C)on1	31	-2	x	-10	11	x	x	x	x	x
CCc1cc(=O)oc2cc(C)cc(OC(C)C(=O)NCc3ccccn3)c12 (configuration not stated)	11	12	1	-3	-6	x	x	x	x	x
C/C(=N\NC(=O)c1ccccc1O)C1C(=O)c2ccccc2C1=O	87*	73*	52*	54*	73*	92*	92*	84*	70*	79*	tim10-1 confirm=52*
CCOc1ccccc1N1CCN(S(=O)(=O)c2ccc3c4c(cccc24)C(=O)N3)CC1	19	15	24	20	6	x	x	x	x	x
CC(OC(=O)Cc1n[nH]c(=O)c2ccccc12)C(=O)Nc1ccc(F)cc1 (configuration not stated)	15	5	3	-4	-4	x	x	x	x	x
O=C(c1ccc(Cl)cc1)C1CCN(Cc2ccccc2)CC1	9	0	-3	8	1	x	x	x	x	x
COc1cccc(NC(=O)c2ccccc2)c1	53*	30	x	12	57*	72*	49	54*	x	64*
Cc1ccc(C(=O)NC2CC(C)(C)NC(C)(C)C2)cc1S(=O)(=O)N1CCCCC1	-1	-2	18	-10	-13	x	x	x	x	x
COc1ccccc1NC(=O)/C(C#N)=C/c1cccnc1	20	20	1	24	45	x	x	x	x	x
SMILES	NALP3 yeast inh	TIM10 inh	SKKanGAS inh	tim10-1 inh	tim23-1 inh	NALP3 confirm	Casp1-ASC yeast	NALP3 yeast rt	TIM10 conf	tim23-1 conf	others
C=CCOc1ccccc1C(=O)/C=C1/C(=O)Nc2ccccc21	59*	80*	13	50*	89*	75*	53*	59*	64*	16	tim10-1 confirm=+
CCN(CC)c1nc2c(c(=O)[nH]c(=O)n2C)n1CCOc1ccccc1	11	5	0	9	4	x	x	x	x	x
O=CC1=C(c2ccccc2)Oc2ccccc2O1	68*	78*	8	22	23	64*	75*	85*	79*	x
CN(C)c1ccc(NC(=S)NCC2CCCO2)cc1 (configuration not stated)	8	-2	1	10	7	x	x	x	x	x
O=C(CN1C(=O)C(=O)N(CCC2=CCCCC2)C1=O)Nc1ccc(F)cc1F	19	10	x	4	9	x	x	x	x	x
O=C(N/N=C/c1ccco1)c1cc2ccccc2o1	64*	41*	-4	23	66*	74*	64*	63*	12	64*
NS(=O)(=O)c1ccc(CNC(=O)c2cc(=O)c3ccccc3o2)cc1	0	-6	3	-2	-7	x	x	x	x	x
O=C(COc1ccc(Cl)cc1Cl)NNC(=O)c1cccnc1	11	-11	-4	8	10	x	x	x	x	x
O=Cc1cn(-c2ccccc2)nc1-c1ccc2c(c1)OCCO2	50*	47*	x	53*	72*	57*	52*	60*	62*	78*	tim10-1 confirm=59*
O=C(Nc1cccc(Cl)c1)c1ccccc1	83*	58*	x	39	62*	93*	91*	83*	57*	76*
CC(C)(C)c1ccc(C(=O)NCCC(=O)NC2=NCCS2)cc1	12	-5	x	-10	0	x	x	x	x	x
CC1CC(=O)Nc2ccccc2N1C(=O)CSc1ccc2ccccc2n1 (configuration not stated)	19	2	x	-5	-1	x	x	x	x	x
COc1ccc2c(=O)c(-c3nc(C)cs3)coc2c1	77*	64*	4	43*	52*	54*	68*	66*	-39	65*	tim10-1 confirm=33*
O=C(CCC(=O)c1ccccc1)NC1CCCN(Cc2ccccc2F)C1 (configuration not stated)	4	-2	-1	15	3	x	x	x	x	x
CC(C)(C)c1csc(NC(=O)c2ccccc2O)n1	55*	67*	16	84*	89*	55*	59*	49	72*	92*	tim10-1 confirm=84*
CCCCCCCCCCCCCCCC[N+](C)(C)CC	65*	25	101*	79*	22	64*	62*	68*	x	x	tim10-1 confirm=-102

Source: PubChem BioAssay (several laboratories)
